# From PubChem BioAssay AID1851 (National Center for Advancing Translational Sciences (NCATS), 2009)
# About 2,600 (16%) of roughly 16,000 compounds were called active. Not shown: some 20% with an inconclusive outcome. Calls follow the shape of the dose curve; as a rule, active = well fitted curve in the direction sought with a large enough effect; inconclusive = small, poorly fitted or top-dose-only effect, or effect the other way; inactive = no such curve, though single readings can be large or run the other way. The list is a sample of the results.
# Biological target: Cytochrome P450 2D6 (Homo sapiens) (UniProt P10635)
# Assay: Cytochrome panel assay with activity outcomes
# Details: recombinant CYP, pro-luciferin dealkylation, luminescence, p450-cyp2d6; series mostly up to 57.1 µM; activity, negative = inhibition: at the top concentration
# % is scaled to controls: 0 for no effect and ±100 for the full control effect.
# Sequence of Cytochrome P450 2D6 (Homo sapiens) (P10635 whole entry, looked up): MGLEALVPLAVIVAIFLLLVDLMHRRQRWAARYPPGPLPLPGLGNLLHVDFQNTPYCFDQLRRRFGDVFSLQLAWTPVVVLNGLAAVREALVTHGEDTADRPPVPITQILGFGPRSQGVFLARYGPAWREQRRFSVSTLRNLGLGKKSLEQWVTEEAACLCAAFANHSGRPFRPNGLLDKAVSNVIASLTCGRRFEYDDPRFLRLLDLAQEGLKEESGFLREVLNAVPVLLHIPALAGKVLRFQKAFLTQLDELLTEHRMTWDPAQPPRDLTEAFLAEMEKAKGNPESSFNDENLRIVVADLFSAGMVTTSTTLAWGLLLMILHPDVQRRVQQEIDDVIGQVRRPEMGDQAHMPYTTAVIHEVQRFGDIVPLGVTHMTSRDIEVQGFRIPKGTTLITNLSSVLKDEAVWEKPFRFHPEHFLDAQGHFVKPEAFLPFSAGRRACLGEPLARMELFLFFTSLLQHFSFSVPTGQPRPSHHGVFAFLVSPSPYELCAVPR
SMILES,"activity, negative = inhibition",AC50
CC(C)=CC(=O)Nc1nnc(C(C)C)s1,-2.19% (inactive),
CCCCN(CC)Cc1ccc(CNC(=O)Nc2ccc(OC)cc2OC)o1,,0.501 µM (active)
Cn1c(=O)c(-c2cc(F)cc(F)c2)nc2cnc(N3CCOCC3)nc21,-1.51% (inactive),
CC(=O)OC[C@@H]1O[C@H](C/C=N\OC[C@@H](C)[C@H](OCc2ccccc2)C(C)C)C=C[C@@H]1OC(C)=O,-1.74% [at 11.4 µM] (inactive),
CN1CCc2nc(N)nc(-c3nc(N)nc4c3CN(C)CC4)c2C1,8.94% [at 11.4 µM] (inactive),
CC1CCCC(NC(=O)c2n[nH]c(=O)c3ccccc23)C1C (configuration not stated),-6.47% (inactive),
CC(=O)NC1(c2cccc(F)c2)CCN(CC(=O)NC2CCCCC2)CC1,-8.39% (inactive),
COC(=O)CSc1ccc(C#N)c(SCC(=O)OC)c1,-2.77% (inactive),
Cc1cnc(CNc2nc(-c3ccc4c(c3)OCO4)nc3ccccc23)cn1,,15.8 µM (active)
CCCCOc1ccccc1N,-4.34% (inactive),
O=C(c1ccccc1)c1ccc(OCC(O)CN2CCN(Cc3ccccc3)CC2)cc1 (configuration not stated),,3.16 µM (active)
Cc1ccc(/C(C#N)=C/c2cccc([N+](=O)[O-])c2)cc1,8% [at 11.4 µM] (inactive),
Cc1ccc(C(=O)COC(=O)c2ccccc2N2C(=O)C3C4CCC(C4)C3C2=O)cc1C (configuration not stated),-11.3% (inactive),
O=C(N/N=C/c1ccc2cccc(OCc3ccccc3)c2n1)c1ccc(Br)cc1,-17% (inactive),
OC[C@H]1NC[C@@H](O)[C@@H](O)[C@H]1O,-17.5% (inactive),
S=C1N(c2ccccc2)C(c2ccc(Cl)cc2)N2CCCN12 (configuration not stated),-9.66% (inactive),
CC(C)(C)c1ccccc1OCCN1CCCC1,,5.62 µM (active)
COc1ccc(-c2nc3cnc(OC)nc3n(-c3ccc(OC)cc3)c2=O)cc1,5.64% (inactive),
O=C(O)c1cc2ccccc2c(Cc2cc3ccccc3c(C(=O)O)c2O)c1O (tested in a mixture with another compound),-5.53% [at 25.6 µM] (inactive),
COc1ccc(-c2nn3cnnc3s2)cc1OC,-5.22% (inactive),
Cc1ccccc1/C=N\NC(=O)c1csnn1,-10.8% (inactive),
Cc1ccc(/C=N/NC(=O)CSc2nc3nc(C)cc(C)n3n2)cc1,15.2% (inactive),

SMILES,"activity, negative = inhibition",AC50
COc1ccc2[nH]cc(CCNc3ncncc3-c3ccccc3Cl)c2c1,,0.631 µM (active)
C/C(CCN1CCCc2nc(C)c(C)cc21)=N\OC[C@@H](C)[C@H](OCc1ccccc1)C(C)C,0.76% [at 11.4 µM] (inactive),
CCOc1ccc(N(C(C)C(=O)NC(C)CC)S(C)(=O)=O)cc1 (configuration not stated),-68.4% (inactive),
COc1ccccc1CNc1cc(-c2ccoc2)ncn1,,15.8 µM (active)
Cc1cccc(CNc2ncncc2-c2ccc(C(=O)N(C)C)cc2)c1,-9.23% (inactive),
c1ccc(Nc2ncncc2-c2ccc3c(c2)OCO3)cc1,,12.6 µM (active)
O=C(CCCNS(=O)(=O)c1cccc2nsnc12)NCCc1ccccc1,,14.1 µM (active)
CCN1CCN(C(=O)CCc2nc3ccccc3c(=O)[nH]2)CC1,-4.78% (inactive),
OCCCN=C1CCCCC1,-10.2% [at 11.4 µM] (inactive),
O=C(O)c1ccccc1-c1ccccc1C(=O)Nc1ccccc1,20% (inactive),
O=C(O)CCC(=O)c1ccc2sc3ccccc3c2c1,-3.63% [at 11.4 µM] (inactive),
CCC1CC2CC(NC(C)=O)C1C2 (configuration not stated),-23.4% (inactive),
COc1ccc(-n2ncc3c(NCC4CCCO4)ncnc32)cc1 (configuration not stated),-3.61% (inactive),
CCC1OC23CCCCC2C(C#N)(C(=N)O3)C1(C#N)C#N (configuration not stated),8.79% (inactive),
CCNS(=O)(=O)c1ccc(NC(=O)c2cc(C(F)(F)F)nn2C)cc1,5.15% (inactive),
C[C@@H](C(=O)O)/C(=C/c1ccc2c(c1)OCO2)C(=O)O,14.3% [at 11.4 µM] (inactive),
COc1ccccc1CCn1c(=O)c(-c2cc(F)cc(F)c2)nc2cncnc21,-11.2% (inactive),
C=CCNCCOCCOc1ccc(C)cc1[N+](=O)[O-],,3.16 µM (active)
Cc1cccc(NC(=O)CSc2nnc(-c3ccco3)c(-c3ccco3)n2)c1C,,12.6 µM (active)
C[C@]12CC[C@H]3c4ccc(OC[C@H]5CO5)cc4CC[C@H]3[C@H]1CC[C@@H]2O,-13.3% [at 11.4 µM] (inactive),
COCCN1C(=O)c2ccccc2C(C(=O)Nc2ccc3c(c2)OCCO3)C1c1ccc(F)cc1 (configuration not stated),-15.1% (inactive),
Nc1nc(Nc2ccccc2)nc2c1ncn2[C@@H]1O[C@@H](CO)[C@H](O)[C@@H]1O,10.4% (inactive),

SMILES,"activity, negative = inhibition",AC50
CCOC(=O)c1cncc(C(=O)O)c1,4.25% (inactive),
CCOC(=O)C(C)(C)[C@H](O)C(C)C,10.9% [at 11.4 µM] (inactive),
C=C(CC1([C@@H](NP(=O)(c2ccccc2)c2ccccc2)[C@H]2C[C@@H]2CCN(C(=O)OCC)S(=O)(=O)c2ccc(C)cc2)CC1)c1ccccc1,-3.76% (inactive),
CC(C)C(=O)Cc1ccc2ccccc2n1,5.06% [at 11.4 µM] (inactive),
COc1ccc2c(c1)Cc1cc(N=[N+]([O-])c3ccc4c(c3)Cc3cc(OC)ccc3-4)ccc1-2,-7.57% [at 11.4 µM] (inactive),
COC(=O)C(NS(=O)(=O)c1ccc(NC(C)=O)cc1)C(C)C (configuration not stated),-15% (inactive),
O=S(=O)(C[C@H](O)C(Cl)(Cl)Cl)NNc1ccccc1,17.4% [at 11.4 µM] (inactive),
CN(C)/C=C/C(=O)c1ccc(F)cc1,-12.3% (inactive),
Cc1cc(C)cc(N(C(=O)C2CCCC2)C2C=CS(=O)(=O)C2)c1 (configuration not stated),-12.9% (inactive),
CCC(C)(C(=O)NC1CCCC1)N(C(=O)c1ccccn1)c1ccccc1 (configuration not stated),0.576% (inactive),
O=C(O)c1cc(-c2ccc3cc4c(cc3c2)OCO4)nc2ccccc12,-6.77% [at 11.4 µM] (inactive),
COc1ccccc1-c1nccc(NCc2cccc(C)c2)n1,,1.58 µM (active)
CC(=O)NCCNc1nc(-c2ccccc2C(F)(F)F)nc2ccccc12,,3.98 µM (active)
CCOC(=O)N1CCN(C(=O)c2ccc3nc(SCc4ccc(F)cc4)n(C)c3c2)CC1,-13.8% (inactive),
Cc1ccc(C)c2sc(NC(=O)c3ccc(N4CCCCC4)c([N+](=O)[O-])c3)nc12,-8.77% (inactive),
COc1cccc(-c2cncnc2NCc2ccc(OC)cc2OC)c1,,7.94 µM (active)
CCC(C)(C)n1nnnc1C(c1cc2cc3c(cc2[nH]c1=O)OCO3)N1CCCCC1 (configuration not stated),-25.4% (inactive),
CO[C@H]1COC(=O)C/C=C\[C@@H](C)COC(=O)[C@H]2CCCN2C(=O)C/C=C\[C@H]1C,-1.87% [at 11.4 µM] (inactive),
CC(=O)Nc1ccc(OCC(O)Cn2c3ccccc3c3ccccc32)c(C)c1 (configuration not stated),,14.1 µM (active)
Cc1cccc(-c2nnc(SCc3ccccc3)o2)c1,-20% (inactive),
COc1ccc(Nc2cc(C(=O)NCCCN3CCN(C)CC3)c3ccccc3n2)cc1,-17.4% (inactive),
OCCN(CCO)c1ncnc2nc[nH]c12,-3.25% [at 11.4 µM] (inactive),

SMILES,"activity, negative = inhibition",AC50
Fc1cccc(F)c1C(Nc1nncs1)Nc1nncs1,19.1% [at 11.4 µM] (inactive),
CC(C)(C)C(=O)[C@H]([C@@H](c1ccccc1)N1CCOCC1)N1CCOCC1,6.76% [at 11.4 µM] (inactive),
CN(C)S(=O)(=O)Oc1cccc(C(=O)Nc2ccc(Cl)c(Cl)c2)c1,-74.8% (inactive),
CCC1(O)c2ccccc2-c2ncccc21 (configuration not stated),6.35% (inactive),
O=C(O)[C@@H]1CCCN1,-2.04% [at 11.4 µM] (inactive),
CCC1(C)Nc2ccccc2C(=O)N1O (configuration not stated),18.2% (inactive),
Cc1cc(C)c(S(=O)(=O)n2ccc(-c3ccc(OCCN(C)c4ccccn4)cc3)n2)c(C)c1,18.4% (inactive),
COC(=O)[C@@]1(Cc2ccc(F)cc2)[C@H]2c3cc(C(=O)N4CCCC4)n(Cc4ccccc4)c3C[C@H]2CN1C(=O)c1ccccc1,-15.3% (inactive),
CCOc1ccc(Cl)cc1CNCCNCC(C)O (configuration not stated),,3.16 µM (active)
Cc1ccc(S(=O)(=O)N2CCN(C(=O)CN3CCN(C)CC3)C2)cc1,1.72% (inactive),
C(/C=C/c1ccco1)=N/N1CCN(c2ccccc2)CC1,,inactive
CC(C)c1cccc2nc3c(c(C(C)(C)C)c12)Cn1c-3cccc1=O,-17.1% (inactive),
Nc1n[nH]c2ccccc12,-3.15% [at 11.4 µM] (inactive),
O=C(c1ccccc1)N(Cc1ccco1)C1CCS(=O)(=O)C1 (configuration not stated),0.77% (inactive),
CN(C)S(=O)(=O)Oc1ccc(Cl)cc1C(=O)Nc1cccc(C(F)(F)F)c1,16.8% (inactive),
COC(=O)NCC(c1cccnc1)N1CCN(c2ccccc2OC)CC1 (configuration not stated),-15.4% (inactive),
C[n+]1cccc(CNC(=O)/C=N/O)c1,31.9% (inactive),
COC(=O)[C@@]1(Cc2ccc(OC)cc2)[C@@H]2C(=CC(=O)[C@H]2CC(=O)C(=O)N2CCCC2)CN1C(=O)c1ccccc1,-5.71% (inactive),
CCOC(=O)C1=C(COc2ccc(F)cc2Cl)NC(=O)NC1c1cc(C)ccc1C (configuration not stated),-19.5% (inactive),
Cc1ccc(-n2c(-c3ccc(Br)cc3)c[n+]3c2CCc2ccc4cccnc4c2-3)cc1,,1.41 µM (active)
CCCCN(C)C(=O)c1coc(=O)c2ccccc12,23.8% (inactive),
COc1ncc2ncc(=O)n(CCC#N)c2n1,11.5% (inactive),

SMILES,"activity, negative = inhibition",AC50
CC1(C)CCC(C)(C)c2cc(C(=O)Nc3ccc(C(=O)O)cc3)ccc21,-18.8% (inactive),
Cc1cnc2cc(Cl)ccc2c1SCC(=O)O,8.22% [at 11.4 µM] (inactive),
CCOc1cc(NC(=S)NCC2CCCO2)c(OCC)cc1NC(=O)c1ccccc1C (configuration not stated),-28.8% (inactive),
CCn1c(=O)cc(SCC(=O)N2CCN(C(=O)c3ccco3)CC2)c2ccccc21,-1.47% (inactive),
CC(C)CO/N=C1/[C@H]2O[C@@H]2[C@@H](O)[C@H]2[C@H]1CCn1c(=O)n(-c3ccccc3)c(=O)n12,12.6% [at 11.4 µM] (inactive),
COc1ccc(-c2nc(-c3cccc(C)c3)nc(N3CCN(C)CC3)c2C#N)cc1,-4.97% (inactive),
O=C(Nc1cccc2nsnc12)c1ccc(-c2cccc(Cl)c2)o1,-5.52% (inactive),
COc1ccccc1N1CCN(CCCCN2C(=O)CCC2=O)CC1,-13.2% (inactive),
CCOc1ccccc1NC(=O)C1=C(C)NC(=O)NC1c1cccc(OC)c1OC (configuration not stated),-5.38% (inactive),
CC(C)c1nc2ccccn2c1NC1CCCCC1,,3.16 µM (active)
COC(=O)c1nn(-c2ccccc2)c(=O)cc1Oc1ccccc1,-9.53% (inactive),
CC1=C(C)/C(=N\OC(=O)/C=C/c2ccccc2)C=CC1=O,-17.9% (inactive),
CCOC(=O)c1cnc(SCCc2ccccc2)nc1N,,2 µM (active)
CCN(C(=S)Nc1ccccc1F)C1CCCCC1,-3.58% (inactive),
N#CCCn1c(=O)c(-c2cccs2)nc2cnc(Oc3cccc(Cl)c3)nc21,3.98% (inactive),
COc1cccc([C@@H]2Oc3ccc(OC)cc3/C(=N/OC[C@@H](C)[C@H](OCc3ccccc3)C(C)C)[C@@H]2O)c1,0.0498% [at 11.4 µM] (inactive),
S=C(NCCSCc1c(Cl)cccc1Cl)Nc1ccccc1,,4.47 µM (active)
O=c1c(-c2ccc(F)cc2)nc2cncnc2n1C1CC1,3.81% (inactive),
O=c1c(-c2ccc(O)cc2)coc2cc(O)cc(O)c12,6.84% (inactive),
